PubChem BioAssay AID1159580 (chemical genetic matrix, 2015)
Several values for one entry are separate records, joined by “and”; a condition that tells them apart may be missing. Equal values may be shown once. Screen size: about 5,500 compounds; about 2,000 (36%) were called active. Another 18% or so got no clear call; they are omitted. No stated cut-off is given here; in the data, active means normalized growth mostly below about 0.91 (no sharp cut-off); inconclusive means no clear call, values can overlap the other calls; inactive means mostly above about 0.92. Some of the results follow.

Assay: chemical genetic growth profiling, strain panel (AID 1159580);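 further: tested at 20 µM; growth read once vehicle control cultures reached saturation at 30 °C; 1 = growth at the plate median or of vehicle wells; lower values mean less growth of the strain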
Settings: S. cerevisiae deletion strains, growth OD

Measured: normalized growth

O=C1C[C@@H](c2ccc(O)cc2)Oc2cc(O)cc(O)c21
inactive: locus YAL013W, strain DEP1, hits give low values 1.02 | locus YAL021C, strain ccr4, hits give low values 0.987 | locus YAL026C, strain drs2, hits give low values 0.969 | locus YAL030W, strain snc1, hits give low values 0.953 | locus YBL061C, strain skt5, hits give low values 0.974 | locus YBR009C, strain hhf1, hits give low values 0.959 | locus YBR021W, strain FUR4, hits give low values 0.995 | locus YBR023C, strain chs3, hits give low values 0.955 | locus YBR171W, strain sec66, hits give low values 0.989 | locus YBR229C, strain ROT2, hits give low values 1.02 | locus YBR231C, strain swc5, hits give low values 0.972 | locus YBR279W, strain paf1, hits give low values 0.97 | locus YCL011C, strain gbp2, hits give low values 0.952 | locus YCL016C, strain dcc1, hits give low values 0.969 | locus YCL029C, strain bik1, hits give low values 1.03 | locus YCL061C, strain MRC1, hits give low values 0.979 | locus YCL069W, strain vba3, hits give low values 0.966 | locus YCR088W, strain abp1, hits give low values 0.955 | locus YDL005C, strain med2, hits give low values 0.978 | locus YDL035C, strain GPR1, hits give low values 1.01 | locus YDL040C, strain nat1, hits give low values 0.976 | locus YDL074C, strain BRE1, hits give low values 1.01 | locus YDL101C, strain DUN1, hits give low values 1.01 | locus YDL134C, strain PPH21, hits give low values 1.01 | locus YDL185W, strain tfp1, hits give low values 1.01 | locus YDL192W, strain arf1, hits give low values 1.01 | locus YDR001C, strain nth1, hits give low values 0.964 | locus YDR069C, strain doa4, hits give low values 0.944 | locus YDR101C, strain arx1, hits give low values 1.01 | locus YDR137W, strain rgp1, hits give low values 0.955 | locus YDR150W, strain NUM1, hits give low values 1.01 | locus YDR159W, strain sac3, hits give low values 0.942 | locus YDR162C, strain NBP2, hits give low values 1.01 | locus YDR195W, strain ref2 0.931 | locus YDR297W, strain sur2, hits give low values 0.97 | locus YDR318W, strain mcm21, hits give low values 1.01 | locus YDR334W, strain swr1, hits give low values 0.962 | locus YDR335W, strain msn5, hits give low values 0.979 | locus YDR388W, hits give low values 1.01 | locus YDR392W, strain spt3, hits give low values 0.862 | locus YDR502C, strain sam2, hits give low values 1.01 | locus YEL003W, strain gim4, hits give low values 0.977 | locus YEL037C, strain rad23, hits give low values 0.968 | locus YEL061C, strain CIN8 (second series), hits give low values 0.949 | locus YEL061C, strain CIN8, hits give low values 1.01 | locus YER015W, strain faa2, hits give low values 0.982 | locus YER016W, strain bim1, hits give low values 0.971 | locus YER110C, hits give low values 1.02 | locus YER111C, strain swi4, hits give low values 0.958 | locus YER155C, strain BEM2 (second series), hits give low values 0.875 | locus YER155C, strain BEM2, hits give low values 1.01 | locus YER167W, strain BCK2, hits give low values 1.01 | locus YFR010W, strain ubp6, hits give low values 0.924 | locus YGL078C, strain dbp3, hits give low values 1.02 | locus YGL086W, strain mad1, hits give low values 1.01 | locus YGL167C, strain pmr1, hits give low values 0.949 | locus YGL173C, strain kem1, hits give low values 0.969 | locus YGL227W, strain vid30, hits give low values 0.948 | locus YGL240W, strain doc1, hits give low values 0.944 | locus YGL248W, strain PDE1, hits give low values 1.01 | locus YGL253W, strain hxk2, hits give low values 0.983 | locus YGR078C, strain PAC10, hits give low values 1.01 | locus YGR135W, strain pre9, hits give low values 1 | locus YGR229C, strain SMI1, hits give low values 1.01 | locus YGR252W, strain gcn5, hits give low values 0.988 | locus YHR013C, strain ard1, hits give low values 0.933 | locus YHR027C, strain rpn1, hits give low values 0.971 | locus YHR030C, strain SLT2, hits give low values 1.01 and 0.975 | locus YHR079C, strain IRE1 (second series), hits give low values 1.01 | locus YHR079C, strain IRE1, hits give low values 0.977 | locus YHR094C, strain hxt1, hits give low values 1 | locus YHR129C, strain ARP1, hits give low values 1.01 | locus YHR142W, strain chs7, hits give low values 0.942 | locus YHR200W, strain rpn10, hits give low values 1.01 | locus YIL066C, strain RNR3, hits give low values 1.02 | locus YIL073C, strain SPO22, hits give low values 1.05 | locus YIL125W, strain kgd1, hits give low values 1.01 | locus YIR030C, strain dcg1, hits give low values 1.02 | locus YJL092W, strain hpr5, hits give low values 0.977 | locus YJL095W, strain BCK1 (second series), hits give low values 0.976 | locus YJL095W, strain BCK1, hits give low values 0.997 and 0.98 | locus YJL115W, strain asf1, hits give low values 0.964 | locus YJL129C, strain trk1, hits give low values 0.947 | locus YJL134W, strain LCB3, hits give low values 1.01 | locus YJL154C, strain vps35, hits give low values 0.967 | locus YJL164C, strain tpk1, hits give low values 0.97 | locus YJL166W, strain qcr8, hits give low values 0.968 | locus YJL168C, strain set2, hits give low values 1.02 | locus YJL187C, strain SWE1 (second series), hits give low values 1.02 | locus YJL187C, strain SWE1, hits give low values 0.965 | locus YJR043C, strain POL32, hits give low values 1.01 | locus YJR066W, strain TOR1, hits give low values 0.935
